TDP1 cell CPT: growth inhibition of DT40 Tdp1-/-;hTDP1 cells with camptothecin (screen for TDP1 inhibitors) | chicken DT40 Tdp1-/-;hTDP1 cells + 20 nM CPT, ATP luminescence, 48 h | Potency, µM (series often up to 46.2 µM), without a hit: top-dose activity change, negative = growth inhibition, hits mostly inhibitors | 420,000 tested, 12% active; further: nearly all actives have a fitted effect of over 55% in size
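Chicken DT40 Tdp1-/- cells stably complemented with human TDP1 were seeded at 400 cells/well in medium containing 20 nM camptothecin, exposed to pin-transferred compounds, and grown at 37 °C for at least 48 hr. Viability was read as ATP luminescence.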
DT40 TDP1 no CPT: qHTS for Inhibitors of human tyrosyl-DNA phosphodiesterase 1 (TDP1): qHTS in cells in absence of CPT. AID 686978, 2013. Potency, µM (doses to about 46.2 µM), for inactives: at the highest dose activity change, negative = growth inhibition, most hits filed as inhibitors. 420,000 tested, 15% active. DT40 Tdp1-/- hTDP1 cells, no CPT, ATP luminescence, 48 h; further: nearly all actives have a fitted effect of over 55% in size
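DT40 Tdp1-/-;hTDP1 cells, no CPT (DMSO vehicle only), 400 cells/well; compounds pin-transferred; ≥48 hr, 37 °C; CellTiter-Glo 30 min RT dark, luminescence read.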
HT1080-NT tox: kills 2HG-producing HT-1080-NT fibrosarcoma cells. HT-1080-NT fibrosarcoma viability, CellTiter-Glo ATP luminescence, 48 h. Potency, µM (series often up to 46.1 µM), for the others: top-dose activity, negative = less viability, actives largely listed as cytotoxic. AID 686970. 360,000 tested, 1.6% active;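 further: NT is the 2HG producing partner of a matched IDH1 knockdown line; 0% = DMSO-treated cells and -100% = media-only wells without cells; nearly all actives have a fitted effect of over 55% in size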
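Compounds were tested in concentration-response format on HT-1080-NT cells for 48 hours at 37 degrees C. Cell viability came from CellTiter-Glo luminescence; curves were classified by r2, response magnitude and activity.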
HT1080 IDH1KD tx: HT-1080 IDH1 knockdown cell toxicity (counter line) | AID 686971 | 360,000 tested, 2% active | HT-1080 IDH1 knockdown viability, ATP luminescence, 48 h | Potency, µM (series often up to 46.1 µM), for the others: top-dose activity, negative = toxicity, actives largely listed as cytotoxic;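 further: 0% = DMSO wells and -100% = cell-free medium wells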
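Viability of IDH1-knockdown HT-1080 fibrosarcoma cells was assessed by CellTiter-Glo after 48 h at 37 °C with titrated compound; concentration-effect curves were classified by fit quality and response size.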
KB-3-1 tox: kills parental KB-3-1 adenocarcinoma cells; 400,000 tested, 1.4% active; AID 1347075; Potency, µM (doses to about 46.1 µM), actives largely listed as cytotoxic; KB-3-1 viability, CellTiter-Glo ATP luminescence, 72 h; further: nearly all actives have a fitted effect of over 60% in size
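Viability of parental KB-3-1 cells, measured by CellTiter-Glo luminescence, followed a 72 h incubation at 37 °C with pinned compounds in phenol-red-free DMEM containing 10% FBS.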
KB-V1 cytotox: kills drug-selected multidrug resistant KB-V1 cells | KB-V1 MDR cells viability, CellTiter-Glo, 72 h | Potency, µM (top dose mostly 46.1 µM), most hits filed as cytotoxic | 400,000 tested, 3.4% active | AID 1347076; further: nearly all actives have a fitted effect of over 60% in size
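KB-V1 MDR subline cells in DMEM (phenol-red free, 10% FBS) exposed to compounds in qHTS concentration series for 72 h at 37 degrees C. Viability read by CellTiter-Glo luminescence; concentration-effect curves fitted after normalization and correction.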
The depositor's hits bear a star; i = inactive; ? = inconclusive; nt = not tested or not shown; [ ] = another dose, or the depositor's remark. The list is not random: actives were taken first. Their share in the collection is about 19%. The call rests on the fitted dose curve; in most records, active means well fitted curve in the direction sought with a large enough effect; inconclusive means small, poorly fitted or top-dose-only effect, or another doubt; inactive means no such curve, though single readings can be large; an effect the other way counts as inactive or inconclusive. Unless noted, on the % scale 0 is the no-effect control and ±100 the full control effect; potency means the concentration at half of the fitted maximal effect.

SMILES | TDP1 cell CPT | DT40 TDP1 no CPT | HT1080-NT tox | HT1080 IDH1KD tx | KB-3-1 tox | KB-V1 cytotox
CCOc1ccc(-c2nc3c(c(SCC(=O)N4CCCCC4)n2)Cc2cc(C)ccc2O3)cc1 | ? | ? | nt | nt | i | ?
CC1CCOC(c2coc3ccccc3c2=O)O1 (configuration not stated) | -4% | -10% | -23% | -20% | i | ?
O=C(Cn1cnc2c(nnn2Cc2ccccc2F)c1=O)N1CCN(c2ccccc2)CC1 | ? | ? | -25% | 2%[9.24 µM] | i | i
COCCCNC(=O)COc1cc2c(c3oc(=O)c(C)c(C)c13)CCC(C)(C)O2 | ? | 2.1µM* | -8% | -7% | i | i
CCn1ccc2cc(S(=O)(=O)N3CCCN(C(=O)Nc4ccccc4C(F)(F)F)CC3)ccc21 | nt | nt | nt | nt | i | ?
Cc1cccc(-n2ncc3c(N4CCCC4)ncnc32)c1 | -31% | -27% | 4% | 13% | i | i
COC(=O)[C@@]12CCCCN1[C@H](c1ccc(-c3ccccc3)c(OC)c1)[C@H]1C(=O)N(C)C(=O)[C@H]12 | ? | 13µM* | 11% | 7% | ? | i
COc1cc(C2Nc3ccc4ncccc4c3C3=C2C(=O)CCC3)cc(OC)c1O (configuration not stated) | 5.2µM* | 5.2µM* | 16µM* | 8.2µM* | ? | i
Cc1ccc2c(c1)C(=C(C#N)C#N)C(=O)N2CCN1CCCCC1 | 23µM* | 18µM* | 6% | 10% | i | i
O=C(Nc1ccncc1)c1cccc(S(=O)(=O)N2CCN(c3ccc(F)cc3)CC2)c1 | 21µM* | 21µM* | -15% | -24% | i | ?
COc1ccc2nc(Nc3ccccc3OC)sc2c1 | ? | 21µM* | ? | ? | i | ?
CC(=O)Nc1ccc(C(=O)COC(=O)C2CC3CCCC(C2)C3=O)cc1 (configuration not stated) | -1% | -2% | 3% | 2% | i | i
Cc1nc2ccc(NC(=O)Cc3ccsc3)cc2s1 | 16µM* | 13µM* | -2% | 0% | i | i
CCOC(=O)N1CCc2c(sc3c2c(=O)n(-c2ccc(CC)cc2)c(=O)n3CC(=O)NCC2CCCO2)C1 (configuration not stated) | 4.6µM* | 1.3µM* | -5% | -7% | ? | ?
COc1ccc(/C=N/NC(=O)c2ccc(OC)c(OC)c2)cc1COc1c(F)c(F)c(F)c(F)c1F | 16µM* | ? | -3% | ? | i | i
COC(=O)[C@@]12CCCN1[C@H](c1ccc(-c3cccc(Cl)c3)c(OC)c1)[C@H]1C(=O)N(C)C(=O)[C@H]12 | 15µM* | 16µM* | 0% | -2% | i | i
COc1ncc2nc(-c3cccc(C#N)c3)c(=O)n(CCC#N)c2n1 | 7% | -8% | nt | nt | nt | nt
COc1ccc(NC(=O)CCSc2nc(-c3ccc(OC)cc3)cc(C(F)(F)F)n2)cc1 | -25% | -18% | nt | nt | i | i
CCc1ccc(/C=C2\SC(=S)N(CCCC(=O)NCCCN3CCOCC3)C2=O)cc1 | 21µM* | ? | -18% | ? | i | i
Cc1ccc(NCCC(=O)c2cccs2)cc1C | 4.6µM* | 5.8µM* | -5% | 0% | i | i
Cc1ccc(C(C)CCN2CCOc3ccc(CN4CCOCC4)cc3C2)o1 (configuration not stated) | 0% | -16% | nt | nt | nt | nt
O=C(CSc1cccc2cccnc12)N1CCCC1 | 4.1µM* | 5.2µM* | 7.3µM* | 1% | 7.3µM* | i
Cc1cccc(NC(=O)NNC(=O)c2ccccn2)c1 | -2% | -26% | 0% | -7% | i | i
COc1cccc(Nc2nc(C)nc3c2oc2ccccc23)c1 | ? | 21µM* | -10% | ? | i | i
CNC(=S)N/N=C/c1c(C(=O)OC)cnn1-c1ccc(F)cc1F | ? | 16µM* | 1% | -3% | i | ?
SMILES | TDP1 cell CPT | DT40 TDP1 no CPT | HT1080-NT tox | HT1080 IDH1KD tx | KB-3-1 tox | KB-V1 cytotox
O=C(O)CN1C(=O)/C(=C/c2ccc(N3CCCCC3)o2)SC1=S | ? | 23µM* | -11% | -1% | i | i
CCN1C(=NCc2cccc(Cl)c2)N[C@@H](c2cccc(C(F)(F)F)c2)C(C(=O)OC)=C1C | 11µM* | ? | nt | nt | i | i
Cc1cc(-c2ccc(C)c(S(=O)(=O)NCc3ccc(Cl)cc3)c2)on1 | -12% | ? | nt | nt | i | i
COc1ccccc1N1CCN(S(=O)(=O)c2c(C)sc3ncn(CC(=O)N(C)c4ccc(Cl)cc4)c(=O)c23)CC1 | 18µM* | 16µM* | nt | nt | i | i
CCCCN(CCCNC(=O)c1ccc2c(c1)NC(=O)CN2C)c1ccccc1 | ? | ? | ? | ? | ? | i
CCOC(=O)Nc1ccc2c(c1)N(C(=O)CN1CCN(CCO)CC1)c1ccccc1CC2 | -22% | -13% | 5% | 9% | i | i
COc1ccc(CCn2cc3c(c2-c2ccccc2Br)c(=O)n(C)c(=O)n3C)cc1OC | 21µM* | 16µM* | nt | nt | i | i
CCc1ccc(-c2cc(C)no2)cc1S(=O)(=O)Nc1ccc(Cl)cn1 | ? | 18% | -9% | -8% | i | i
CCCNC(=O)N(C)C[C@H]1Oc2ncc(Br)cc2C(=O)N([C@H](C)CO)C[C@H]1C | 5% | -22% | 4% | 7% | i | i
O=C(O)c1ccccc1NC(c1ccccc1)c1ccc2cccnc2c1O (configuration not stated) | 15µM* | ? | -22% | 8.2µM* | ? | ?
Cc1ccc(S(=O)(=O)n2nc(C)c(S(=O)(=O)N3CCC(C)CC3)c2C)cc1 | -19% | 4% | nt | nt | i | i
Cc1cc(C(=O)Nc2ccc(-n3c(C)nc4ccccc4c3=O)cc2)ccc1[N+](=O)[O-] | ? | ? | nt | nt | i | i
Cc1ccc(C(CC(=O)N2CCOCC2)c2ccco2)cc1 (configuration not stated) | 16µM* | ? | -4% | 0% | ? | i
COc1ccc2nc(NC(=O)Nc3ccccc3OC)sc2c1 | 9.2µM* | 5.2µM* | ? | ? | 5.2µM* | 4.6µM*

Screening results: PubChem, National Center for Advancing Translational Sciences (NCATS)
